STK33 inh: human STK33 kinase inhibition | AID 2322 | inhibition, % at 12.5 µM | Q9BYT3 | ADP-Glo luminescence, MBP substrate | 27,000 tested, 0.44% active; in the data active = inhibition above about 20%
Target sequence (Q9BYT3 whole entry, looked up): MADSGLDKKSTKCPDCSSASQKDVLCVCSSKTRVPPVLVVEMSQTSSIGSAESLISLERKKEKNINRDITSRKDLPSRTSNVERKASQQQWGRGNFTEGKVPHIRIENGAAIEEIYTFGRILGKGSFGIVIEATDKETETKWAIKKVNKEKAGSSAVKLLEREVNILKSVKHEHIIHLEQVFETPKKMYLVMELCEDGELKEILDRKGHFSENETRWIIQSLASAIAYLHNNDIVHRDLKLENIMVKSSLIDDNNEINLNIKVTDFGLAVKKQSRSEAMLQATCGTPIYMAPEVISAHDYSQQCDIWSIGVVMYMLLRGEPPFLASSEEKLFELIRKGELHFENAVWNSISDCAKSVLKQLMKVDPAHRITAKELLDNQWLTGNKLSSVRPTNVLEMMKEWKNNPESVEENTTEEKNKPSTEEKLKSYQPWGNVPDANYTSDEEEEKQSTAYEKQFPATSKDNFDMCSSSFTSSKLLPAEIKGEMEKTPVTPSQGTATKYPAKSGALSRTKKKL
NOMO-1 viab: STK33 inhibitor candidate reducing NOMO-1 cell viability; 37,000 tested, 7.5% active; inhibition, % (test concentration not listed); NOMO-1 AML viability, CellTiter-Glo luminescence, 72 h; in the data active = inhibition above about 80%
PD-1 reverse act: activators reversing PD-1 mediated T-cell inhibition | primary human CD4 T cells, PD-L1 beads, CellTiter-Glo 96 h | activation, % (test concentration not listed) | 29,000 tested, under 10 active | AID 2316; call rule not given here;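 note: 0% = median vehicle wells and 100% = positive control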
An asterisk follows results filed as active; u = inconclusive; x = no result given; ! = not confirmed by another sample. Many of the other results were omitted from the sample, so hits are more common in it than they were.

SMILES	STK33 inh	NOMO-1 viab	PD-1 reverse act
CC(C)S(=O)(=O)c1csc(NC(=O)N2CCCCC2)c1Cl	x	-4	0
Cc1ccc(S(=O)(=O)Nc2ccc3c(c2)C(=O)N([C@@H](C)CO)C[C@H](C)[C@@H](CN(C)Cc2ccc(Cl)c(Cl)c2)O3)cc1	x	106*	-1
CC(=O)OC[C@]12[C@H](OC(C)=O)[C@H](OC(C)=O)[C@@H]3[C@@H](OC(C)=O)[C@@]14O[C@@]3(C)COC(=O)c1cnccc1CC[C@H](C)C(=O)O[C@@]4(C)[C@@H](O)[C@H](O)[C@@H]2OC(C)=O	1	119*	-3
C[C@H](CO)N1C[C@H](C)[C@H](CN(C)S(=O)(=O)c2cn(C)cn2)Oc2ccc(NC(=O)CCC(F)(F)F)cc2CC1=O	-1	-9	0
CNC[C@H]1OCc2cn(nn2)CCCC(=O)N([C@@H](C)CO)C[C@H]1C	2	x	x
C[C@H](CO)N1C[C@H](C)[C@@H](CN(C)C(=O)Nc2ccc(F)cc2)Oc2ccc(NS(=O)(=O)c3ccc(Cl)cc3)cc2C1=O	x	22	x
Cc1ccc(S(=O)(=O)Nc2ccc3c(c2)C(=O)N([C@H](C)CO)C[C@H](C)[C@H](CN(C)Cc2ccc(Cl)c(Cl)c2)OCCCC[C@@H](C)O3)cc1	6	111*	-12
C[C@H](CO)N1C[C@H](C)[C@H](CN(C)C(=O)NC2CCCCC2)Oc2c(NC(=O)Nc3cccc4ccccc34)cccc2C1=O	x	97*	-6
c1ccc2[nH]c(CSc3ncnc4sc5c(c34)CCCC5)nc2c1	1	35	-2
C[C@@H]1CN([C@@H](C)CO)C(=O)c2cc(NS(=O)(=O)c3ccc(Cl)cc3)ccc2O[C@H]1CN(C)Cc1ccc(C(=O)Nc2ccccc2N)cc1	x	u	1
C[C@@H]1CN([C@H](C)CO)C(=O)Cc2cc(NC(=O)NC3CCCCC3)ccc2O[C@H]1CN(C)Cc1ccncc1	2	6	2
C[C@@H]1CCOC(=O)C=CC=CC(=O)O[C@@H]2C[C@H]3O[C@@H]4C=C(C(=O)O)CC[C@]4(COC(=O)[C@H]1O)[C@]2(C)[C@]31CO1	2	121*	-6
COc1ccccc1NC(=O)CSc1nc(Nc2ccccc2)nc(Nc2ccccc2)n1	5	26	-1
O=C(O)CCCC(=O)Nc1ccc(N2CCOCC2)c(C(=O)O)c1	2	-10	1
C[C@H]1CN([C@@H](C)CO)C(=O)c2cccc(NC(=O)CCCCCC(=O)Nc3ccccc3N)c2O[C@H]1CN(C)Cc1ccc(-c2ccccc2)cc1	x	122*	2
C[C@@H]1CN([C@@H](C)CO)C(=O)c2cc(NC(=O)Cc3ccccc3)ccc2O[C@@H]1CN(C)Cc1ccc(C(=O)Nc2ccccc2N)cc1	x	109*	0
Cc1cc(O)c(C=O)c2c1C(=O)Oc1c(C)c(O)c3c(c1O2)C(O)OC3=O (stereo not given)	59*	-1	x
C[C@@H]1CN([C@H](C)CO)C(=O)c2cccc(NC(=O)Nc3ccc(F)cc3)c2O[C@@H]1CN(C)Cc1ccccc1	x	9	1
CSCCC(Nc1ncnc2sc3c(c12)CCCC3)C(=O)O (stereo not given)	1	-5	x
COc1ccc(CN(C)C[C@H]2Oc3ccc(NC(=O)Nc4ccc(C(F)(F)F)cc4)cc3C(=O)N([C@H](C)CO)C[C@@H]2C)cc1	x	104*	-5
CCOC(=O)CCc1nc2ccc(O)cc2[nH]1	7	-6	2
CC(C)NC(=O)Nc1cccc2c1O[C@H](CN(C)C(=O)Nc1ccc(F)cc1)[C@@H](C)CN([C@H](C)CO)C2=O	x	9	1
COC(=O)c1ccc(NC(=O)CN(C)S(=O)(=O)c2ccc3ccccc3c2)cc1	1	-19	3
C[C@@H]1CN([C@@H](C)CO)C(=O)c2cc(NC(=O)Cc3cn(C)c4ccccc34)ccc2O[C@H]1CN(C)Cc1ccc(C(=O)Nc2ccccc2N)cc1	x	51	-2
C[C@H]1CN([C@@H](C)CO)C(=O)c2cc(NC(=O)CCCN(C)C)ccc2O[C@@H]1CN(C)Cc1ccc(-c2ccccc2)cc1	1	12	0

Screening results from PubChem BioAssay.
